# High-throughput results: PubChem, several laboratories
# The list is not random: actives were taken first. Their share in the collection is about 2%.
# PGE2 EP2 inh: EP2 receptor (human) inhibition; P43116; C6 glioma cells expressing human EP2, cAMP TR-FRET; cells stimulated with saturating PGE2; inhibition, % at 25 µM; 260,000 compounds, 0.52% hits; AID 1422;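 active means percent inhibition above 40 after rounding to a whole number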;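 further: rat C6 glioma host cells with rolipram phosphodiesterase inhibitor present; the protocol text gives 20 µM as final concentration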
# S1P4 ag: agonists of human S1P4 receptor; S1P4-expressing cell line, agonist reporter assay; O95977; activation, % at 4.98 µM; 220,000 compounds, 0.35% hits; in the data active means activation above about 11%;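 further: 0% = DMSO vehicle and 100% = reference agonist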
# Target sequence (O95977 whole entry, looked up): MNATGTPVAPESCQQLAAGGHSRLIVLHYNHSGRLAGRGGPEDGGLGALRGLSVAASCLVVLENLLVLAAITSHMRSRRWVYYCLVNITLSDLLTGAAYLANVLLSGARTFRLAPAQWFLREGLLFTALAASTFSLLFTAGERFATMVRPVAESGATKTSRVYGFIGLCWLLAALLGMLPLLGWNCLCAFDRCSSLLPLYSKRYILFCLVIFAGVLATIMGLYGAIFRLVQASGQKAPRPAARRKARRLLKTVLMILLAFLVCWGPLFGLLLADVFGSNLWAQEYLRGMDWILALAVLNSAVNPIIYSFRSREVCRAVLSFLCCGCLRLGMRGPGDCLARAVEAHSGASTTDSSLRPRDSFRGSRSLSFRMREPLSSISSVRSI
# S1P4 antagonist: blocks the human S1P4 receptor | inhibition, % at 4.98 µM | S1P4-expressing cells, antagonist mode, reporter read-out | 220,000 compounds, 0.26% hits | AID 1510 | O95977; in the data active means inhibition above about 29%;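 further: 0% = wells stimulated with agonist and 100% = vehicle wells without agonist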
# S1P3 antagonist: S1P3 (human) receptor antagonism. CHO S1P3 NFAT-BLA reporter, FRET fluorescence, antagonist mode. inhibition, % at 4.98 µM. 170,000 compounds, 0.27% hits;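 active means inhibition above the plate cutoff, the mean inhibition of test wells on that plate plus 3 SD, cut at about 28% in these data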;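 further: cells challenged with S1P at its EC80 of 0.8 µM; blue over green emission ratio from cleaved BLA substrate after 4 h stimulation; 0% = S1P-stimulated wells and 100% = unstimulated DMSO-only wells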
# EP2 modulator: EP2 receptor (human) modulation; AID 940; EP2-expressing cells, cAMP HTRF FRET, PGE2 co-stimulation; P43116; 260,000 compounds, 0.83% hits; induction, % at 25 µM;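 active means compounds whose cAMP rise, as percent of the full-agonist control response, exceeds 60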;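 further: rat C6 glioma line stably carrying human EP2 under a CMV promoter; the protocol text gives 20 µM as final concentration; 100% = response of wells given 1 µM PGE2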
# * marks the source's active call; other numbers are inactive results; x = no result shown; ! = not confirmed by another sample.
SMILES,PGE2 EP2 inh,S1P4 ag,S1P4 antagonist,S1P3 antagonist,EP2 modulator
NS(=O)(=O)c1ccc(-c2ccc(/C=C3\C(=O)Nc4cc(Cl)ccc43)o2)cc1,7,0,3,-1,-44
CNC(=O)C(=O)Nc1nccs1,12,x,x,x,17
COCCn1c(C)cc(C(=O)CSc2nc3ccccc3c(=O)[nH]2)c1C,4,0,-25,11,-53
NS(=O)(=O)c1ccc(CCNc2ncnc3sccc23)cc1,11,4,-35,-29,-32
COc1ccc(S(=O)(=O)N2CCC(C(=O)N(C)Cc3ccccc3)CC2)cc1OC,11,x,x,x,-14
CCc1cc2ccccc2nc1SCC(=O)NCCc1ccc(OC)c(OC)c1,15,x,x,x,61*
FC(F)(F)c1ccc(/C=N/NC(=S)NC2CCCCC2)cc1,4,-1,-1,-16,25
CC1CCN(S(=O)(=O)c2cccc(C(=O)Oc3ccc([N+](=O)[O-])cc3)c2)CC1,40*,0,-6,7,-95
CC(=O)c1cc(C#N)c(SCCC(C)C)nc1C,5,1,6,-13,61*
CS(=O)(=O)N1CCN(c2ccccc2NC(=O)c2cccs2)CC1,8,-1,-15,17,14
CCCCC[C@H](O)/C=C/[C@@H]1[C@@H](C/C=C\CCCC(=O)O)[C@H]2CO[C@@H]1C2,11,4,-40,-7,98*
Cc1cc(C)c2c(c1)-c1cc(C)nn1C(c1ccc3c(c1)OCO3)N2 (centres undefined),6,-2,11,-5,64*
c1ccc2c(c1)OCC(CNCC1COc3ccccc3O1)O2 (centres undefined),3,x,x,x,-31
Cc1ccc(NC(=O)/C(=C/c2cccc(Br)c2)NC(=O)c2ccco2)cc1,4,-2,-16,1,13
O=c1c2ccccc2c(-c2ccc(Cl)cc2)nn1-c1ccccc1,5,2,-32,x,63*
CC1=NOC(=O)/C1=C/c1ccc(-c2ccc(Cl)cc2)o1,184*,-2,-12,x,-45
CC(C)(C)n1nnnc1C(c1ccccn1)N1CCC(Cc2ccccc2)CC1 (centres undefined),5,x,x,x,24
COc1ncc(CN2CCC(O)(c3ccc4c(c3)OCO4)CC2)cn1,2,x,x,x,5
COC(=O)c1ccc(NC(=O)c2ccc(N(C)S(C)(=O)=O)cc2)cc1,113*,0,3,0,-6
COC(=O)c1sc(NC(=O)CSc2nnc(-c3cccnc3)n2Cc2ccco2)nc1C,9,x,x,x,14
O=C(CSc1nc2ccccc2c(=O)n1Cc1ccco1)NCc1ccccc1,-3,-1,5,76*,x
CCCCc1nc2sc3c(=O)[nH]cnc3c2c2c1CCCC2,10,0,12,-9,61*
CC(C)(C)c1cc(NCc2ccccn2)n2ncc(-c3ccccc3)c2n1,5,0,9,-12,62*
Cc1nc2cc(NC(=O)/C=C/c3ccc(N(C)C)cc3)ccc2s1,82*,x,x,x,-117
Cc1ccccc1S(=O)(=O)Nc1nc2ccccc2nc1N1CCOCC1,40*,0,-17,2,-20
SMILES,PGE2 EP2 inh,S1P4 ag,S1P4 antagonist,S1P3 antagonist,EP2 modulator
O=C(Nc1cccc(S(=O)(=O)Nc2ccc(Cl)cc2)c1)c1ccc(Cl)nc1,5,-1,-39,2,-18
COc1ccc(CN(Cc2cccn2C)S(=O)(=O)c2ccc(C)cc2)cc1,7,-1,11,9,72*
CCCn1c(=O)c(C(=O)NCCCCl)c(O)c2ccccc21,19,x,x,x,70*
C/C(N[O-])=C(\C)[N+]([O-])=[Cu].C/C(N[O-])=C(\C)[N+]([O-])=[Cu].CC(=N\[O-])/C(C)=N/[O-].CC(=N\[O-])/C(C)=N/[O-],56*,x,x,x,-16
COc1cccc(Cn2c(-c3nonc3N)nc3ccccc32)c1,3,1,8,-17,64*
C/C(N[O-])=C(\C)[N+]([O-])=[Fe].CC(=N\[O-])/C(C)=N/[O-].[NH2-].c1c[nH+]c[n-]1,44*,x,x,x,-9
Nc1ncnc2c1nc(Br)n2C1OC2COP(=O)(O)O[C@@H]2C1O (some centres undefined),2,x,x,x,93*
CCOC(=O)c1cc(C(=O)c2cccs2)n2ccc(C(C)=O)cc12,10,1,-11,x,64*
Cc1[nH]c2ccccc2c1-c1cc(-c2cc(-c3c(C)[nH]c4ccccc34)nc(N)n2)nc(N)n1,42*,x,x,x,1
CCOC(=O)c1sc(Nc2ccccc2)nc1C,12,2,4,x,39
FC(F)(F)c1cccc(NC(=S)NNC(=S)Nc2cccc(C(F)(F)F)c2)c1,27,1,-11,2,-23
CCC(NC(C)C)C(O)c1ccc(O)c2[nH]c(=O)ccc12 (centres undefined),12,2,-12,-9,78*
CCOc1ccc(Cl)cc1C1NC(C(=O)O)CS1 (centres undefined),5,x,x,x,-16
C[C@H](NC(=O)c1nc[nH]c1C(=O)N[C@@H](Cc1ccccc1)C(=O)OC(C)(C)C)c1ccccc1,9,0,6,-12,64*
O=C1CCc2cc(S(=O)(=O)NCC3(N4CCOCC4)CCCCC3)ccc2N1,6,x,x,x,-16
COC(=O)CCCCCN1C(=O)/C(=C\c2ccncc2)SC1=S,51*,0,1,-10,-40
CC(C)c1ccc(S(=O)(=O)/N=C2/C=C(Sc3ncn[nH]3)C(=O)c3ccccc32)cc1,122*,8,24,-29,-27
Cc1cccc(C2(O)CCN(C(=O)c3cc(-c4cnn(C)c4)n[nH]3)CC2)c1,8,x,x,x,-59
O=c1c2ccccc2c2ccccc2c(=O)n1-c1cc2c3ccccc3ccc2c2ccccc12,49*,x,x,x,18
COC(=O)c1sc(NC(=O)c2ccco2)nc1C,24,1,-24,-8,5
CCOc1ccc2c(ccc(/C=C/c3cc(C)c4cccnc4c3O)[n+]2C)c1,52*,x,x,x,50
O=c1c2c(-c3cccs3)csc2ncn1-n1cccc1,8,-1,-2,x,-23
CCOC(=O)c1sc(N/N=C/c2ccccc2)nc1C,16,1,-19,-13,62*
CCCNC(=O)c1c(NC(=O)c2ccccc2Cl)sc2c1CCCC2,8,x,x,x,15
O=C(NC1CC1)[C@@H]1C=CCN1S(=O)(=O)c1cccc(F)c1,x,x,x,x,-40
SMILES,PGE2 EP2 inh,S1P4 ag,S1P4 antagonist,S1P3 antagonist,EP2 modulator
Cc1ccccc1NC1=NC(=S)N(c2ccccc2)C12CCCCC2,9,2,-4,-3,62*
O=C1NC2(CCc3ccccc32)C(=O)N1CCOc1ccc(Cl)cc1 (centres undefined),4,0,13,x,4
CSc1ccc(-c2nnn(Cc3ccc(Br)cc3)n2)cc1,43*,1,-1,x,-42
Cc1occc1-c1nnc(SCC(=O)N2CCCCC2)n1Cc1ccccc1,5,x,x,x,-24
CCc1cc2cc3c(cc2nc1SCC(=O)Nc1nc2c(s1)CCCC2)OCO3,23,x,x,x,77*
CCn1ncc(C(=O)N2CCC(C(=O)c3nc4ccccc4s3)CC2)c1C,x,x,x,x,-60
CN(C)Cc1c(O)ccc2ccccc12,6,2,2,-18,-22
CC(=O)C(C(C)=O)c1c(Cl)c(O)c(O)c2c(C(=O)c3ccccc3)coc12,57*,0,6,5,-27
